PubChem BioAssay AID1159580 (chemical genetic matrix, 2015)
“And” between values parts separate entries of the source, which are not always exact repeats. Identical values can stand only once. About 2,000 (36%) of roughly 5,500 compounds were called active. About 18% were inconclusive and are not listed. Rule as the data show it: active = normalized growth mostly below about 0.91 (no sharp cut-off); inconclusive = no clear call, values can overlap the other calls; inactive = mostly above about 0.92. The list shows a part of the results.

Test: chemical genetic growth profiling, strain panel (AID 1159580);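 also: tested at 20 µM; growth read once vehicle control cultures reached saturation at 30 °C; 1 = growth at the plate median or of vehicle wells; lower values mean less growth of the strain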
Details: growth OD
[1] = S. cerevisiae deletion strains, locus YDL101C, strain DUN1, active compounds read low
[2] = S. cerevisiae deletion strains, locus YHR030C, strain SLT2, active compounds read low
[3] = S. cerevisiae deletion strains, locus YHR079C, strain IRE1, active compounds read low
[4] = S. cerevisiae deletion strains, locus YJL095W, strain BCK1, active compounds read low
[5] = S. cerevisiae deletion strains, locus YJR066W, strain TOR1, active compounds read low
[6] = S. cerevisiae deletion strains, locus YLR113W, strain HOG1, active compounds read low
[7] = S. cerevisiae deletion strains, locus YNL183C, strain NPR1, active compounds read low
[8] = S. cerevisiae deletion strains, locus YOR061W, strain CKA2, active compounds read low
[9] = S. cerevisiae deletion strains, locus YOR231W, strain MKK1, active compounds read low
[10] = S. cerevisiae deletion strains, locus YPL256C, strain CLN2, active compounds read low

Measured: normalized growth

O=C(OCC(O)CO)c1ccccc1Nc1ccnc2cc(Cl)ccc12 (stereo not drawn)
inactive: S. cerevisiae deletion strains, locus YAL013W, strain DEP1, active compounds read low 0.996 | S. cerevisiae deletion strains, locus YBR021W, strain FUR4, active compounds read low 1.01 | S. cerevisiae deletion strains, locus YBR229C, strain ROT2, active compounds read low 0.994 | S. cerevisiae deletion strains, locus YCL029C, strain bik1, active compounds read low 0.961 | S. cerevisiae deletion strains, locus YDL035C, strain GPR1, active compounds read low 1.01 | S. cerevisiae deletion strains, locus YDL074C, strain BRE1, active compounds read low 0.978 | [1] 0.98 | S. cerevisiae deletion strains, locus YDL134C, strain PPH21, active compounds read low 0.999 | S. cerevisiae deletion strains, locus YDL185W, strain tfp1, active compounds read low 0.978 | S. cerevisiae deletion strains, locus YDL192W, strain arf1, active compounds read low 0.99 | S. cerevisiae deletion strains, locus YDR101C, strain arx1, active compounds read low 0.988 | S. cerevisiae deletion strains, locus YDR150W, strain NUM1, active compounds read low 0.98 | S. cerevisiae deletion strains, locus YDR162C, strain NBP2, active compounds read low 0.992 | S. cerevisiae deletion strains, locus YDR318W, strain mcm21, active compounds read low 0.977 | S. cerevisiae deletion strains, locus YDR388W, active compounds read low 0.997 | S. cerevisiae deletion strains, locus YDR502C, strain sam2, active compounds read low 0.975 | S. cerevisiae deletion strains, locus YEL061C, strain CIN8, active compounds read low 0.997 | S. cerevisiae deletion strains, locus YER110C, active compounds read low 0.978 | S. cerevisiae deletion strains, locus YER155C, strain BEM2, active compounds read low 0.988 | S. cerevisiae deletion strains, locus YER167W, strain BCK2, active compounds read low 0.986 | S. cerevisiae deletion strains, locus YGL078C, strain dbp3, active compounds read low 0.995 | S. cerevisiae deletion strains, locus YGL086W, strain mad1, active compounds read low 0.999 | S. cerevisiae deletion strains, locus YGL248W, strain PDE1, active compounds read low 0.983 | S. cerevisiae deletion strains, locus YGR078C, strain PAC10, active compounds read low 0.962 | S. cerevisiae deletion strains, locus YGR135W, strain pre9, active compounds read low 0.974 | S. cerevisiae deletion strains, locus YGR229C, strain SMI1, active compounds read low 0.981 | S. cerevisiae deletion strains, locus YGR252W, strain gcn5, active compounds read low 1.06 | [2] 0.991 and 0.957 | S. cerevisiae deletion strains, locus YHR079C, strain IRE1 (second series), active compounds read low 0.989 | [3] 0.969 | S. cerevisiae deletion strains, locus YHR094C, strain hxt1, active compounds read low 0.979 | S. cerevisiae deletion strains, locus YHR129C, strain ARP1, active compounds read low 0.981 | S. cerevisiae deletion strains, locus YHR200W, strain rpn10, active compounds read low 0.987 | S. cerevisiae deletion strains, locus YIL066C, strain RNR3, active compounds read low 0.98 | S. cerevisiae deletion strains, locus YIL073C, strain SPO22, active compounds read low 0.925 | S. cerevisiae deletion strains, locus YIL125W, strain kgd1, active compounds read low 0.991 | S. cerevisiae deletion strains, locus YIR030C, strain dcg1, active compounds read low 0.988 | [4] 0.943 and 0.974 | S. cerevisiae deletion strains, locus YJL134W, strain LCB3, active compounds read low 0.993 | S. cerevisiae deletion strains, locus YJL168C, strain set2, active compounds read low 0.995 | S. cerevisiae deletion strains, locus YJL187C, strain SWE1 (second series), active compounds read low 0.936 | S. cerevisiae deletion strains, locus YJR043C, strain POL32, active compounds read low 0.982 | [5] 0.912 | S. cerevisiae deletion strains, locus YJR075W, strain HOC1, active compounds read low 0.978 | S. cerevisiae deletion strains, locus YKL009W, strain mrt4, active compounds read low 0.968 | S. cerevisiae deletion strains, locus YKL068W, active compounds read low 0.987 | S. cerevisiae deletion strains, locus YKL085W, strain MDH1 (second series), active compounds read low 0.975 | S. cerevisiae deletion strains, locus YKL085W, strain MDH1, active compounds read low 0.975 | S. cerevisiae deletion strains, locus YKL190W, strain CNB1, active compounds read low 0.984 | S. cerevisiae deletion strains, locus YKR001C, strain vps1, active compounds read low 0.99 | S. cerevisiae deletion strains, locus YLR039C, strain RIC1, active compounds read low 1.01 | S. cerevisiae deletion strains, locus YLR058C, strain SHM2, active compounds read low 0.986 | S. cerevisiae deletion strains, locus YLR102C, strain apc9, active compounds read low 0.992 | [6] 1.01 | S. cerevisiae deletion strains, locus YLR262C, strain YPT6, active compounds read low 1.03 | S. cerevisiae deletion strains, locus YLR268W, strain sec22, active compounds read low 0.918 | S. cerevisiae deletion strains, locus YLR330W, strain CHS5, active compounds read low 0.988 | S. cerevisiae deletion strains, locus YLR342W, strain FKS1 (second series), active compounds read low 1.05 | S. cerevisiae deletion strains, locus YLR371W, strain rom2, active compounds read low 0.985 | S. cerevisiae deletion strains, locus YLR418C, strain cdc73, active compounds read low 0.924 | S. cerevisiae deletion strains, locus YML016C, strain PPZ1, active compounds read low 0.999 | S. cerevisiae deletion strains, locus YML032C, strain rad52, active compounds read low 0.971 | S. cerevisiae deletion strains, locus YML124C, strain tub3, active compounds read low 0.988 | S. cerevisiae deletion strains, locus YMR078C, strain ctf18, active compounds read low 0.99 | S. cerevisiae deletion strains, locus YMR223W, strain ubp8, active compounds read low 1.01 | S. cerevisiae deletion strains, locus YMR263W, strain SAP30, active compounds read low 0.976 | S. cerevisiae deletion strains, locus YMR307W, strain GAS1, active compounds read low 0.984 | S. cerevisiae deletion strains, locus YNL067W, strain RPL9B, active compounds read low 0.968 | S. cerevisiae deletion strains, locus YNL128W, strain TEP1, active compounds read low 0.975 | S. cerevisiae deletion strains, locus YNL153C, strain GIM3, active compounds read low 0.976 | [7] 0.899 | S. cerevisiae deletion strains, locus YNL233W, strain BNI4, active compounds read low 0.974 | S. cerevisiae deletion strains, locus YNL250W, strain rad50, active compounds read low 0.969 | S. cerevisiae deletion strains, locus YNL271C, strain bni1, active compounds read low 0.987 | S. cerevisiae deletion strains, locus YNL298W, strain CLA4, active compounds read low 0.993 | S. cerevisiae deletion strains, locus YNL307C, strain MCK1, active compounds read low 0.983 | S. cerevisiae deletion strains, locus YNL322C, strain KRE1, active compounds read low 0.988 | S. cerevisiae deletion strains, locus YNR052C, strain pop2, active compounds read low 1.01 | S. cerevisiae deletion strains, locus YOL006C, strain TOP1, active compounds read low 0.929 | S. cerevisiae deletion strains, locus YOL012C, strain htz1 1.65 | S. cerevisiae deletion strains, locus YOL147C, strain pex11, active compounds read low 0.98 | [8] 0.99 | S. cerevisiae deletion strains, locus YOR069W, strain VPS5, active compounds read low 0.996 | S. cerevisiae deletion strains, locus YOR136W, strain idh2, active compounds read low 0.998 | S. cerevisiae deletion strains, locus YOR144C, strain elg1, active compounds read low 0.993 | S. cerevisiae deletion strains, locus YOR184W, strain ser1, active compounds read low 0.954 | [9] 0.983 | S. cerevisiae deletion strains, locus YOR316C, strain cot1, active compounds read low 0.982 | S. cerevisiae deletion strains, locus YPL055C, strain LGE1, active compounds read low 0.938 | S. cerevisiae deletion strains, locus YPL241C, strain CIN2, active compounds read low 0.991 | [10] 0.927 | S. cerevisiae deletion strains, locus YPR119W, strain clb2, active compounds read low 0.99 | S. cerevisiae deletion strains, locus YPR141C, strain kar3, active compounds read low 0.97 | S. cerevisiae deletion strains, locus YPR163C, strain tif3, active compounds read low 0.979 | S. cerevisiae deletion strains, locus YPR167C, strain met16, active compounds read low 0.989 | S. cerevisiae deletion strains, strain wtn01, active compounds read low 0.98 | S. cerevisiae strains, strain wild type, active compounds read low 0.991

Cc1ccc(Nc2ccnc3cc(Cl)ccc23)cc1F
active: [2] 0.826
inactive: S. cerevisiae deletion strains, locus YAR019C, strain CDC15, active compounds read low 0.997 | S. cerevisiae deletion strains, locus YBL105C, strain PKC1, active compounds read low 0.993 | S. cerevisiae deletion strains, locus YBR135W, strain CKS1, active compounds read low 0.995 | S. cerevisiae deletion strains, locus YBR136W, strain MEC1, active compounds read low 0.995 | S. cerevisiae deletion strains, locus YBR160W, strain CDC28, active compounds read low 0.988 | S. cerevisiae deletion strains, locus YDL017W, strain CDC7, active compounds read low 1 | S. cerevisiae deletion strains, locus YDL028C, strain MPS1, active compounds read low 0.991 | [1] 0.992 | S. cerevisiae deletion strains, locus YDL108W, strain KIN28, active compounds read low 0.995 | S. cerevisiae deletion strains, locus YDL132W, strain cdc53, active compounds read low 0.987 | S. cerevisiae deletion strains, locus YDL214C, strain PRR2, active compounds read low 0.942 | S. cerevisiae deletion strains, locus YDR052C, strain DBF4, active compounds read low 0.991 | S. cerevisiae deletion strains, locus YDR054C, strain cdc34, active compounds read low 0.985 | S. cerevisiae deletion strains, locus YDR226W, strain ADK1, active compounds read low 0.997 | S. cerevisiae deletion strains, locus YDR477W, strain SNF1, active compounds read low 0.946 | S. cerevisiae deletion strains, locus YER123W, strain YCK3, active compounds read low 0.918 | S. cerevisiae deletion strains, locus YER133W, strain GLC7, active compounds read low 0.96 | S. cerevisiae deletion strains, locus YFL009W, strain cdc4, active compounds read low 0.983 | S. cerevisiae deletion strains, locus YFL029C, strain CAK1, active compounds read low 0.986 | S. cerevisiae deletion strains, locus YFR003C, strain YPI1, active compounds read low 0.996 | S. cerevisiae deletion strains, locus YFR019W, strain FAB1, active compounds read low 0.943 | S. cerevisiae deletion strains, locus YFR028C, strain CDC14, active compounds read low 0.989 | S. cerevisiae deletion strains, locus YGR040W, strain KSS1, active compounds read low 0.945 | S. cerevisiae deletion strains, locus YGR052W, strain FMP48, active compounds read low 1.06 | S. cerevisiae deletion strains, locus YGR092W, strain DBF2, active compounds read low 0.973 | [3] 0.96 | S. cerevisiae deletion strains, locus YHR082C, strain KSP1, active compounds read low 1 | S. cerevisiae deletion strains, locus YHR205W, strain SCH9, active compounds read low 0.915 | S. cerevisiae deletion strains, locus YIL147C, strain SLN1, active compounds read low 0.992 | [4] 0.905 | S. cerevisiae deletion strains, locus YJL128C, strain PBS2, active compounds read low 0.935 | S. cerevisiae deletion strains, locus YJL157C, strain FAR1, active compounds read low 0.965 | S. cerevisiae deletion strains, locus YJR016C, strain ILV3, active compounds read low 0.998 | S. cerevisiae deletion strains, locus YJR066W, strain TOR1 (second series), active compounds read low 0.946 | [5] 0.967 | S. cerevisiae deletion strains, locus YKL048C, strain ELM1, active compounds read low 0.943 | S. cerevisiae deletion strains, locus YKL067W, strain YNK1, active compounds read low 0.937 | S. cerevisiae deletion strains, locus YKL101W, strain HSL1, active compounds read low 0.951 | S. cerevisiae deletion strains, locus YKL193C, strain SDS22, active compounds read low 0.997 | S. cerevisiae deletion strains, locus YKL203C, strain TOR2, active compounds read low 0.977 | [6] 0.924 | S. cerevisiae deletion strains, locus YLR133W, strain CKI1, active compounds read low 0.94 | S. cerevisiae deletion strains, locus YLR403W, strain SFP1, active compounds read low 0.951 | S. cerevisiae deletion strains, locus YML070W, strain DAK1, active compounds read low 0.947 | S. cerevisiae deletion strains, locus YMR001C, strain CDC5, active compounds read low 0.995 | S. cerevisiae deletion strains, locus YMR205C, strain PFK2 (second series), active compounds read low 0.956 | S. cerevisiae deletion strains, locus YMR277W, strain FCP1, active compounds read low 0.995 | S. cerevisiae deletion strains, locus YNL006W, strain LST8, active compounds read low 1.01 | S. cerevisiae deletion strains, locus YNL020C, strain ARK1, active compounds read low 0.943 | S. cerevisiae deletion strains, locus YNL161W, strain CBK1, active compounds read low 1 | [7] 0.936 | S. cerevisiae deletion strains, locus YNL207W, strain RIO2, active compounds read low 0.997 | S. cerevisiae deletion strains, locus YNL222W, strain SSU72, active compounds read low 1 | S. cerevisiae deletion strains, locus YNL307C, strain MCK1 (second series), active compounds read low 0.918 | S. cerevisiae deletion strains, locus YOL078W, strain AVO1, active compounds read low 0.997 | S. cerevisiae deletion strains, locus YOL136C, strain PFK27, active compounds read low 0.934 | [8] 0.978 | S. cerevisiae deletion strains, locus YOR119C, strain RIO1, active compounds read low 1.04 | [9] 0.972 | S. cerevisiae deletion strains, locus YOR329C, strain SCD5, active compounds read low 0.996 | S. cerevisiae deletion strains, locus YPL031C, strain PHO85, active compounds read low 0.947 | S. cerevisiae deletion strains, locus YPL153C, strain RAD53, active compounds read low 0.938 | S. cerevisiae deletion strains, locus YPL204W, strain HRR25, active compounds read low 0.927 | S. cerevisiae deletion strains, locus YPL209C, strain IPL1, active compounds read low 0.998 | [10] 0.92 | S. cerevisiae deletion strains, locus YPR025C, strain CCL1, active compounds read low 0.99 | S. cerevisiae deletion strains, locus YPR106W, strain ISR1, active compounds read low 0.994 | S. cerevisiae deletion strains, locus YPR111W, strain DBF20, active compounds read low 0.976 | S. cerevisiae deletion strains, strain NNK1, active compounds read low 0.981 | S. cerevisiae deletion strains, strain TSCII, active compounds read low 0.99
